PubChem BioAssay (EPA / NIEHS)
“And” between values parts separate entries of the source, which are not always exact repeats. Identical values can stand only once. Where a structure was tested more than once in an assay, its records may differ in their call. The source made the active and inactive calls. How the source made its calls: active means hit-call score of the fitted dose curve at least 0.9, where 1 is the maximum; inactive means score below 0.9.

Legend:
[1] = read-out: Matrix Metallopeptidase 1 (MMP1), MMP1 (gene 4312); test: BSK_BE3C_MMP1: BioMAP Diversity Plus: BE3C Assay for Matrix Metallopeptidase 1 (MMP1) Biomarker Activity (AID 2283024); settings: primary human bronchial epithelial cells; actives raise or lower the signal
Method in brief: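 Human primary bronchial epithelial cells (BE3C system) dosed for 24 h; MMP-1 quantified by ELISA. Bidirectional fit against DMSO; cytotoxicity tracked in parallel cultures by SRB total-protein staining.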

[2] = BSK_3C_Vis: BioMAP Diversity Plus: 3C Assay for Morphology Visualization (AID 2283025); settings: primary human endothelial cells (HUVEC);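 further: fitted both ways so gain or loss versus DMSO counts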;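 on AC50: light microscopy image of cell morphology used as background control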
Method in brief: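 Human umbilical vein endothelial cell morphology was inspected by light microscopy 24 h after chemical dosing; scored bidirectionally relative to DMSO.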

[3] = read-out: Pselectin, SELP (gene 6403); test: BSK_4H_Pselectin: BioMAP Diversity Plus: 4H Assay for Pselectin Biomarker Activity (AID 2283026); settings: primary human endothelial cells (HUVEC); actives raise or lower the signal
Method in brief: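 Primary human umbilical vein endothelial cells were treated 24 h, and cell-surface P-selectin was then quantified by ELISA. Bidirectional fit versus DMSO; cytotoxicity checked in parallel cultures by SRB total-protein staining.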

[4] = BSK_4H_SRB: Viability Assessment in the BioMAP Diversity Plus: 4H Assay (AID 2283027); settings: primary human endothelial cells (HUVEC);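 further: cells exposed to compound for 24 h before staining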;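 on AC50: curves fitted both ways versus DMSO so AC50 may be loss or gain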
Method in brief: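 Human umbilical vein endothelial cells were dosed with chemical and, after 24 h, fixed with 10% TCA, stained with 0.1% sulforhodamine B, and read at 560 nm to give total protein as a cytotoxicity measure. Bidirectional fitting relative to DMSO control.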

[5] = BSK_BE3C_SRB: Viability Assessment in the BioMAP Diversity Plus: BE3C Assay (AID 2283028); settings: primary human bronchial epithelial cells;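 on AC50: fitted both ways so AC50 may mark signal gain or loss versus DMSO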
Method in brief: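 Human primary bronchial epithelial cells were exposed to test chemicals for 24 h. Total protein in parallel cultures was then measured by staining with 0.1% sulforhodamine B after 10% TCA fixation, with absorbance read at 560 nm. Activity was fitted bidirectionally against DMSO.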

[6] = read-out: Urokinase-type plasminogen activator receptor (uPAR), PLAUR (gene 5329); test: BSK_4H_uPAR: BioMAP Diversity Plus: 4H Assay for Urokinase-type plasminogen activator receptor (uPAR) Biomarker Activity (AID 2283030); settings: primary human endothelial cells (HUVEC); actives raise or lower the signal
Method in brief: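 Primary human umbilical vein endothelial cells were exposed to chemical for 24 h before cell-surface uPAR was quantified by ELISA. Activity was fitted bidirectionally against the DMSO negative control baseline.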

[7] = read-out: Vascular endothelial growth factor receptor 2 (Homo sapiens) (UniProt P35968); test: BSK_4H_VEGFRII: BioMAP Diversity Plus: 4H Assay for Vascular endothelial growth factor receptor 2 (VEGFR2) Biomarker Activity (AID 2283031); settings: primary human endothelial cells (HUVEC); actives raise or lower the signal;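 on AC50: cell-surface VEGFR2 protein level quantified by ELISA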
Method in brief: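 Primary human umbilical vein endothelial cells in the BioMAP 4H system were dosed with test chemical, and 24 h later VEGFRII was measured by ELISA. Activity was fitted bidirectionally against DMSO as negative control and baseline.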

[8] = read-out: Human Leukocyte Antigen - DR isotype (HLADR), HLA-DRA (gene 3122); test: BSK_BE3C_HLADR: BioMAP Diversity Plus: BE3C Assay for Human Leukocyte Antigen - DR isotype (HLADR) Biomarker Activity (AID 2283032); settings: primary human bronchial epithelial cells; actives raise or lower the signal
Method in brief: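 Human primary bronchial epithelial cells (BE3C system) exposed to compound for 24 hours; cell-surface HLA-DR measured by ELISA, fitted bidirectionally relative to DMSO. Total protein by SRB in parallel cultures tracked cytotoxicity.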

[9] = BSK_3C_SRB: Viability Assessment in the BioMAP Diversity Plus: 3C Assay (AID 2283023); settings: primary human endothelial cells (HUVEC);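 further: fitted both ways against DMSO so a hit may be signal rise or drop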
Method in brief: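 Primary human umbilical vein endothelial cells in the 3C system were read 24 h after compound dosing. Total protein was stained with 0.1% sulforhodamine B after 10% TCA fixation and read at 560 nm, with bidirectional fitting against DMSO as baseline.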

[10] = read-out: Thrombomodulin, THBD (gene 7056); test: BSK_3C_Thrombomodulin: BioMAP Diversity Plus: 3C Assay for Thrombomodulin Biomarker Activity (AID 2283029); settings: primary human endothelial cells (HUVEC); actives raise or lower the signal
Method in brief: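 Human umbilical vein endothelial cells were exposed to chemicals for 24 h; cell-surface thrombomodulin quantified by ELISA, with bidirectional fitting against DMSO baseline.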

Measured: AC50

O=C1NS(=O)(=O)c2ccccc21
inactive: [1] | [2] | [3] | [4] | [5] | [6] | [7] | [8]
active: [3] 5.01 µM

Oc1c(Cl)cc(Cl)cc1Sc1cc(Cl)cc(Cl)c1O
inactive: [1] | [10]
active: [9] 15.7 µM and 13.3 µM | [3] 5.81 µM and 4.28 µM | [4] 23.9 µM and 23.7 µM | [5] 5.25 µM and 5.18 µM | [10] 11.1 µM | [6] 20 µM and 9.97 µM | [7] 5.09 µM and 4.99 µM | [8] 3.56 µM and 3.35 µM

O=C(O)CCC(F)(F)C(F)(F)C(F)(F)C(F)(F)C(F)(F)F
inactive: [9] | [1] | [3] | [4] | [5] | [10] | [6] | [7] | [8]

Cc1[nH]nc2c1N=C(c1ccccc1Cl)c1cc([N+](=O)[O-])ccc1N2
inactive: [1] | [10]
active: [2] 0.645 µM | [3] 0.639 µM | [4] 0.733 µM | [5] 20.3 µM | [6] 0.666 µM | [7] 2.43 µM | [8] 10.3 µM

COc1cccc(O)c1
active: [1] 0.193 µM
inactive: [2] | [3] | [4] | [5] | [10] | [6] | [7] | [8]

COCN(COC)c1nc(N(COC)COC)nc(N(COC)COC)n1
inactive: [9] | [1] | [2] | [3] | [4] | [5] | [10] | [6] | [7] | [8]

CS(=O)(=O)c1ccc([C@@H](CC2CCCC2)C(=O)Nc2cnccn2)cc1Cl
inactive: [2] | [3] | [5] | [10] | [7] | [8]
active: [1] 9.05 µM | [4] 19.2 µM | [6] 22.7 µM

O=C(O)CCC(F)(F)C(F)(F)C(F)(F)C(F)(F)C(F)(F)C(F)(F)F
active: [1] 7.99 µM
inactive: [1] | [3] | [4] | [5] | [6] | [7] | [8]

CCOC(=O)CN[C@@H](C(=O)N1CC[C@H]1C(=O)NCc1ccc(/C(N)=N/O)cc1)C1CCCCC1
inactive: [1] | [2] | [3] | [4] | [5] | [10] | [6] | [7] | [8]

C=CC(=C)CC/C=C(\C)CCC=C(C)C
inactive: [9] | [2] | [3] | [4] | [5] | [10] | [6] | [7] | [8]
active: [1] 0.00695 µM

CN(C)CCOC(c1ccccc1)c1ccccc1
inactive: [9] | [1] | [2] | [4] | [5] | [7] | [8]
active: [3] 3.97 µM | [6] 2.27 µM

O=P(O)(O)CCC(F)(F)C(F)(F)C(F)(F)C(F)(F)C(F)(F)C(F)(F)F
active: [1] 40 µM
inactive: [1] | [3] | [4] | [5] | [6] | [7] | [8]

C=COC(=O)C(C)(C)CCCCCC
inactive: [5]
active: [9] 34.6 µM | [1] 3.97 µM | [2] 37.8 µM | [3] 32.4 µM | [4] 34.3 µM | [6] 32.6 µM | [7] 25.6 µM | [8] 24.8 µM

NC(=NCCCCCCN=C(N)/N=C(\N)Nc1ccc(Cl)cc1)/N=C(\N)Nc1ccc(Cl)cc1
active: [9] 4.85 µM | [1] 3.14 µM | [3] 4.81 µM | [4] 4.85 µM | [5] 4.74 µM | [10] 6.15 µM | [6] 4.47 µM | [7] 4.47 µM | [8] 3.83 µM

O=C1c2ccc(O)c(O)c2C(=O)c2c(O)ccc(O)c21
inactive: [9] | [1] | [2] | [3] | [4] | [5] | [10] | [6] | [7] | [8]

CN(Cc1cnc2nc(N)nc(N)c2n1)c1ccc(C(=O)N[C@@H](CCC(=O)O)C(=O)O)cc1
inactive: [1] | [2] | [3] | [4] | [5] | [10] | [6] | [7] | [8]

O=P(O)(O)CCC(F)(F)C(F)(F)C(F)(F)C(F)(F)C(F)(F)C(F)(F)C(F)(F)C(F)(F)F
inactive: [1] | [3] | [4] | [5] | [6] | [7] | [8]
active: [1] 11.5 µM | [4] 42.7 µM

CN(CCO)S(=O)(=O)C(F)(F)C(F)(F)C(F)(F)C(F)(F)C(F)(F)C(F)(F)C(F)(F)C(F)(F)F
active: [1] 1.63 µM | [3] 0.243 µM
inactive: [1] | [3] | [4] | [5] | [6] | [7] | [8]

OCCN1CN(CCO)CN(CCO)C1
inactive: [1] | [5] | [10]
active: [9] 32.1 µM | [2] 14.9 µM | [3] 23.1 µM | [4] 31.5 µM | [6] 29 µM | [7] 33.9 µM | [8] 35.5 µM

C=CC(=O)OCCC(F)(F)C(F)(F)C(F)(F)C(F)(F)C(F)(F)C(F)(F)C(F)(F)C(F)(F)F
inactive: [9] | [1] | [3] | [4] | [5] | [6] | [7] | [8]

O=C(CC(=O)C(F)(F)C(F)(F)C(F)(F)F)c1cccs1
active: [9] 24.1 µM and 43.7 µM | [1] 43.6 µM and 45.2 µM | [3] 19.1 µM and 20.2 µM | [4] 34.4 µM and 44.3 µM | [5] 30 µM and 37.9 µM | [6] 49.1 µM and 54.8 µM | [7] 8.16 µM | [8] 20.4 µM and 23.8 µM
inactive: [7]

O=S(=O)(O)C(F)(F)C(F)(F)C(F)(F)C(F)(F)C(F)(F)C(F)(F)C(F)(F)C(F)(F)C(F)(F)C(F)(F)F
active: [9] 18.5 µM and 14.5 µM | [1] 3.54 µM | [5] 12.9 µM and 10.8 µM | [8] 18.2 µM and 15.8 µM
inactive: [1] | [3] | [4] | [6] | [7]

CCCCCCCCCCCCCCC
inactive: [9] | [1] | [2] | [3] | [4] | [5] | [10] | [6] | [7] | [8]

Cc1cccc2c1ccc1ccccc12
inactive: [9] | [1] | [2] | [3] | [4] | [5] | [10] | [6] | [7] | [8]

CC(C)(C)c1ccc(O)c(O)c1
active: [2] 8.8 µM | [3] 20 µM | [4] 5.52 µM
inactive: [1] | [5] | [10] | [6] | [7] | [8]

N=C(N)c1ccc(OCCCCCOc2ccc(C(=N)N)cc2)cc1
inactive: [9] | [1] | [4] | [5] | [7]
active: [2] 8.61 µM | [3] 7.2 µM | [6] 3.47 µM | [8] 22.7 µM
